Laboratory results from PubChem BioAssay (Tox21).
Results filed as inconclusive are left out. Active and inactive are the calls of the source. Unless noted, calls follow the shape of the dose curve; as a rule, active = well fitted curve in the direction sought with a large enough effect in the repeat runs; inconclusive = weak or mixed curves; inactive = no such curve, though single readings can be large; an effect the other way counts as inactive or inconclusive.

Columns and labels:
[1] = biological target: Acetylcholinesterase (Homo sapiens) (UniProt P22303); test: Acetylcholinesterase (AChE) small molecule antagonists: enzyme-based qHTS assay (AID 1347397; calls by dose curve; also: nearly all actives have a fitted effect of over 55% in size); conditions: Potency: AChE enzyme activity inhibition
Sequence of Acetylcholinesterase (Homo sapiens) (P22303 whole entry, looked up): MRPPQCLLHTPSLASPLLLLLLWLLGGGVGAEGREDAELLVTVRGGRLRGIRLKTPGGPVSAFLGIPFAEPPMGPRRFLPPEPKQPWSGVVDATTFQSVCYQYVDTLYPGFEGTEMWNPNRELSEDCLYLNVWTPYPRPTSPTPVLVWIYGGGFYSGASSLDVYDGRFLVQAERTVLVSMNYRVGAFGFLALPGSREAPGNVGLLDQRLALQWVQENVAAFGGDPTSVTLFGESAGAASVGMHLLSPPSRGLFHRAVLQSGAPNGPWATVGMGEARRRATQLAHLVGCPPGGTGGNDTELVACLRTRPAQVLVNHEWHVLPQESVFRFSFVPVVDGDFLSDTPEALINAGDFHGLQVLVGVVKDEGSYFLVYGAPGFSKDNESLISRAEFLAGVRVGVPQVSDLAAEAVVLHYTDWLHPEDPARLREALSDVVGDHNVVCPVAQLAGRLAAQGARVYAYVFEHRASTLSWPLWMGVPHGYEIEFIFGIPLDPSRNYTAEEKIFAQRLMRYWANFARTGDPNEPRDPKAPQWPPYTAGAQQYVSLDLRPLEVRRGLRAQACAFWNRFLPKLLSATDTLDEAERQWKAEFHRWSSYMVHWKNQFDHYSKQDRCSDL
Procedure, shortened: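 Recombinant human AChE (50 mU/mL) preincubated with compound 30 min at room temperature; acetylthiocholine plus DTNB then added, and thiocholine formation read colorimetrically after 10 min at room temperature. DMSO served as vehicle control.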

[2] = biological target: Acetylcholinesterase (Homo sapiens) (UniProt P22303); test: Acetylcholinesterase (AChE) small molecule antagonists: fluorescence cell-based qHTS assay (AID 1347398; calls by dose curve; also: nearly all actives have a fitted effect of over 50% in size; also: potency is read from the fitted curve at half-maximal effect); conditions: Potency: AChE activity
Procedure, shortened: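 SH-SY5Y cells (2000/well), attached overnight, incubated with compound 30 min at 37 C. Acetylthiocholine plus Thiolite Green then added for 40 min at room temperature. Thiocholine fluorescence (Ex/Em 490/520 nm) reports cellular AChE activity.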

[3] = biological target: Acetylcholinesterase (Homo sapiens) (UniProt P22303); test: Acetylcholinesterase (AChE) small molecule antagonists: enzyme-based qHTS assay with human liver microsomes (AID 1347399; calls by dose curve; also: nearly all actives have a fitted effect of over 60% in size; also: potency is read from the fitted curve at half-maximal effect); conditions: Potency: qHTS inhibition
Procedure, shortened: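 Recombinant human AChE (50 mU/mL in the enzyme mix) and human liver microsomes (0.25 mg/mL final) were preincubated with compound and NADPH (0.25 mg/mL final) for 30 min at 37 C. Acetylthiocholine/DTNB was then added; thiocholine was read colorimetrically after 10 min at room temperature.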

[4] = biological target: Cytochrome P450 1A2 (Homo sapiens) (UniProt P05177); test: Cytochrome P450 Family 1 Subfamily A Member 2 (CYP1A2) small molecule antagonists: luciferase reporter qHTS assay (AID 1671199); also: nearly all actives have a fitted effect of over 50% in size; also: potency is read from the fitted curve at half-maximal effect
Sequence of Cytochrome P450 1A2 (Homo sapiens) (P05177 whole entry, looked up): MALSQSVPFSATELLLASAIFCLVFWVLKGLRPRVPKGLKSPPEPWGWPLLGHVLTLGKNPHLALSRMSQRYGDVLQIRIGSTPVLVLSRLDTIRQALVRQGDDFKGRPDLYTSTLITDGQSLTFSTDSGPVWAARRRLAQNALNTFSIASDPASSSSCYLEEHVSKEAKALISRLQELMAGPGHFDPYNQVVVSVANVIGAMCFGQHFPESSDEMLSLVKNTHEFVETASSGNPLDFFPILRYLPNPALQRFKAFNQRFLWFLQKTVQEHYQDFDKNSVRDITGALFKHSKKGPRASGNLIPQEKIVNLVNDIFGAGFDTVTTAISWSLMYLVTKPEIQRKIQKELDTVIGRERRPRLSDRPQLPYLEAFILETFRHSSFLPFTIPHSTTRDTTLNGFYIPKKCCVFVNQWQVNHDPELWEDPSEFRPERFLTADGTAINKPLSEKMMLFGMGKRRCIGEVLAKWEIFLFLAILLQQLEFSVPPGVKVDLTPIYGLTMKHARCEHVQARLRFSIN
Procedure, shortened: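 Human CYP1A2 activity measured with a P450-Glo proluciferin substrate; compounds in DMSO preincubated 10 min at room temperature with enzyme-substrate mix, then NADPH regeneration system added for 1 h. Luciferin detection reagent, 20 min, luminescence read.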

[5] = biological target: Voltage-gated inwardly rectifying potassium channel KCNH2 (Homo sapiens) (UniProt Q12809); test: Human Ether-a-go-go-Related Gene (hERG) channel small molecule antagonists: fluorescence cell-based qHTS assay (AID 1671200); also: nearly all actives have a fitted effect of over 50% in size; also: potency is read from the fitted curve at half-maximal effect
Sequence of Voltage-gated inwardly rectifying potassium channel KCNH2 (Homo sapiens) (Q12809 whole entry, looked up): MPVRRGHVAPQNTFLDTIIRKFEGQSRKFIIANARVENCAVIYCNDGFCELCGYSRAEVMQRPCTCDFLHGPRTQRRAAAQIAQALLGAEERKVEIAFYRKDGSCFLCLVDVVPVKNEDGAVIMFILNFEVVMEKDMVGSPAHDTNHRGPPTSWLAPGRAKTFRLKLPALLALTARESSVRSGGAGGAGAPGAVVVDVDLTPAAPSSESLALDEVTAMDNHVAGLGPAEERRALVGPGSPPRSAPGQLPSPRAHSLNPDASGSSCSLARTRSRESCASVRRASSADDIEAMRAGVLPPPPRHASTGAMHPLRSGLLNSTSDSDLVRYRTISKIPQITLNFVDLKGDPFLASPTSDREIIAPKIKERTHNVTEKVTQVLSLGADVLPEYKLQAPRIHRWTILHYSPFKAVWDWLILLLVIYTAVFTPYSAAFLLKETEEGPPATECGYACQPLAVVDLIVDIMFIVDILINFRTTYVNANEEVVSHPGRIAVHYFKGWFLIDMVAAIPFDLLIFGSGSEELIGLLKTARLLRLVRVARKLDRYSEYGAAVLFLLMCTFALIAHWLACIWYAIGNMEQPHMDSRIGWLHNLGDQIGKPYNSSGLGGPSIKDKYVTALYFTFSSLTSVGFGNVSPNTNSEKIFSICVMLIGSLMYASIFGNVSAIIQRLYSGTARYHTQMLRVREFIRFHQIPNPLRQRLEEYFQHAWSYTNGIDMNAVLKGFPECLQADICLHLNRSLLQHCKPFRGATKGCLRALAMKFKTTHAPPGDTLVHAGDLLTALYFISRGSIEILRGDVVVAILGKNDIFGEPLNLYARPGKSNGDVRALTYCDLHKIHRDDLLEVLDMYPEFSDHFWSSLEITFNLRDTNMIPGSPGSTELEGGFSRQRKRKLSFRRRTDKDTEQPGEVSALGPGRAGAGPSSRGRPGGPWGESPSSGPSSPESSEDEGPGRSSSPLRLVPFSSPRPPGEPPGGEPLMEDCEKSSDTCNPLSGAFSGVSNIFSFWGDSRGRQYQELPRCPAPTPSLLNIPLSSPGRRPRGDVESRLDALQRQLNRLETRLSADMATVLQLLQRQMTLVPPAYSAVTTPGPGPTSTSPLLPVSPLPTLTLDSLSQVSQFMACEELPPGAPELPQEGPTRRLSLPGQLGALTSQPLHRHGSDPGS
Procedure, shortened: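 Measured: Tl+ flux via fluorescence (480/540 nm) in hERG-expressing U2OS cells after 1 h dye loading at room temperature.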

[6] = biological target: Cytochrome P450 3A4 (Homo sapiens) (UniProt P08684); test: Cytochrome P450 Family 3 Subfamily A Member 4 (CYP3A4) small molecule antagonists: luciferase reporter qHTS assay (AID 1671201); also: nearly all actives have a fitted effect of over 50% in size; also: potency is read from the fitted curve at half-maximal effect
Sequence of Cytochrome P450 3A4 (Homo sapiens) (P08684 whole entry, looked up): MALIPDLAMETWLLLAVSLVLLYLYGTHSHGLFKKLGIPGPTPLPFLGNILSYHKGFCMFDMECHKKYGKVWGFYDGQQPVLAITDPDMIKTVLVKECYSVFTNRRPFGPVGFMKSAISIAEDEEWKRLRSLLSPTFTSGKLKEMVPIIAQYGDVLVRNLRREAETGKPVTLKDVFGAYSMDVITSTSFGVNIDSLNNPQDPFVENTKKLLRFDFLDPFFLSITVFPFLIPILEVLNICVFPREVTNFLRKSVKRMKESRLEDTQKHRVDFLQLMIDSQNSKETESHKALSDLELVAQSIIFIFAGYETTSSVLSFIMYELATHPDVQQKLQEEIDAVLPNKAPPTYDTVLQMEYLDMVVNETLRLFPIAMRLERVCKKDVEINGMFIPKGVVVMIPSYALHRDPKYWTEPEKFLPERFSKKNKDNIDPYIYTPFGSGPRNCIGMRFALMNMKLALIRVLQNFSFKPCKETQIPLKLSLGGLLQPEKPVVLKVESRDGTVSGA
Procedure, shortened: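 Setup: enzyme-substrate mix, compound pin transfer, 10 min RT. Reaction: NADPH regeneration solution, 1 h RT. Readout: detection reagent stops turnover, luminescence measured after 20 min, expressed in relative luminescence units.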

[7] = biological target: Cytochrome P450 2C9 (Homo sapiens) (UniProt P11712); test: Cytochrome P450 Family 2 Subfamily C Member 9 (CYP2C9) small molecule antagonists: luciferase reporter qHTS assay (AID 1671198); also: nearly all actives have a fitted effect of over 50% in size; also: potency is read from the fitted curve at half-maximal effect
Sequence of Cytochrome P450 2C9 (Homo sapiens) (P11712 whole entry, looked up): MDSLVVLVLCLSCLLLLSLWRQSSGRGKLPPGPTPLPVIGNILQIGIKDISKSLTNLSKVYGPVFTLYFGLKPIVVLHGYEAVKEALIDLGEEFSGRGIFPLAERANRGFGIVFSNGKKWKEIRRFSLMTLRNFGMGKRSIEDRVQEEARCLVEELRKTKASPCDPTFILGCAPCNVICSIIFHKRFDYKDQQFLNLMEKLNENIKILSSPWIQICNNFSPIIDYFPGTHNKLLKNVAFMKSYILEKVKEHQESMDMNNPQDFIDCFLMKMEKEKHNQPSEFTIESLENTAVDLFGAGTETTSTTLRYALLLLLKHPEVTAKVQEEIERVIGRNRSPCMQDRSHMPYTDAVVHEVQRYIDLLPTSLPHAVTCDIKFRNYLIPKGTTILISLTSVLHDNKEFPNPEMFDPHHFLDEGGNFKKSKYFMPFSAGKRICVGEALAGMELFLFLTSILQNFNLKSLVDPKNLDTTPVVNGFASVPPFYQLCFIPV
Procedure, shortened: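 P450-Glo proluciferin substrate with CYP2C9 enzyme; 10 min RT preincubation, then NADPH regeneration 1 h at 37C; luciferin detection reagent 20 min RT, luminescence in relative luminescence units.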

[8] = biological target: Cytochrome P450 2D6 (Homo sapiens) (UniProt P10635); test: Cytochrome P450 Family 2 Subfamily D Member 6 (CYP2D6) small molecule antagonists: luciferase reporter qHTS assay (AID 1671196); also: nearly all actives have a fitted effect of over 50% in size; also: potency is read from the fitted curve at half-maximal effect
Sequence of Cytochrome P450 2D6 (Homo sapiens) (P10635 whole entry, looked up): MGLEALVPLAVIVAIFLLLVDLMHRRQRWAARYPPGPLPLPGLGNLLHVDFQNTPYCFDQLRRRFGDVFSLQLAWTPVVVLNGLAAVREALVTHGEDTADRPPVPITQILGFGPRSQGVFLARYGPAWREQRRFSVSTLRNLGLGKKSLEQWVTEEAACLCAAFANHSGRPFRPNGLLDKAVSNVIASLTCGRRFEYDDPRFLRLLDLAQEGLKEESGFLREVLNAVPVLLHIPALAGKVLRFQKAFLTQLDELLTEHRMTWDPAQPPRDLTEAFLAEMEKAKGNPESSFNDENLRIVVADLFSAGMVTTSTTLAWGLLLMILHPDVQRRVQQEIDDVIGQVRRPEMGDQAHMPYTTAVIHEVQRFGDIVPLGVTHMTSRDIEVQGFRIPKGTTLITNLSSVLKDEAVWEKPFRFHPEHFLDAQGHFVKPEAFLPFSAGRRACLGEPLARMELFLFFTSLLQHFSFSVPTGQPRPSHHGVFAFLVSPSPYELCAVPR
Procedure, shortened: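 CYP2D6 enzyme–substrate mix was held with compound for 10 min at room temperature, then NADPH regeneration solution was added and the reaction ran 1 h at room temperature. Luciferin product was detected by luminescence after 20 min with detection reagent.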

[9] = biological target: Cytochrome P450 2C19 (Homo sapiens) (UniProt P33261); test: Cytochrome P450 Family 2 Subfamily C Member 19 (CYP2C19) small molecule antagonists: luciferase reporter qHTS assay (AID 1671197); also: nearly all actives have a fitted effect of over 65% in size; also: potency is read from the fitted curve at half-maximal effect
Sequence of Cytochrome P450 2C19 (Homo sapiens) (P33261 whole entry, looked up): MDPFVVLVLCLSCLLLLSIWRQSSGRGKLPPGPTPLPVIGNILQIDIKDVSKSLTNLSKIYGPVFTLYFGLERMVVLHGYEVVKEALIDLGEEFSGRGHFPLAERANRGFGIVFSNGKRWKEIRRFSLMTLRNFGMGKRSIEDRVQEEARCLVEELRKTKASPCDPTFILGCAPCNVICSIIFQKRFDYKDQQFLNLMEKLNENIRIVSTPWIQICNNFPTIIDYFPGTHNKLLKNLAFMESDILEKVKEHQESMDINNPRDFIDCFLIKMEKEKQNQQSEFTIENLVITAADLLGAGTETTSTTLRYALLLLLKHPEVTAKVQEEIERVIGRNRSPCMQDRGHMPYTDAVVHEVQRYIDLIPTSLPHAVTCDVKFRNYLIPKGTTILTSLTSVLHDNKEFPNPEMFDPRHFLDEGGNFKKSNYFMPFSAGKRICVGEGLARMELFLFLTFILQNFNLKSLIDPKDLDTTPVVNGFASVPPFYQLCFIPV
Procedure, shortened: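 CYP2C19 P450-Glo, 1536-well qHTS. Cpd + enzyme/proluciferin substrate 10 min RT; + NADPH regen, 37C 1 h; stop with luciferin detection reagent, 20 min RT, luminescence (RLU). Pos ctrl ketoconazole.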

Measured: Potency

CC(C(=O)c1ccccc1)N(C)C (stereo not drawn)
inactive: [1] | [2] | [3] | [4] | [5]

CC(Cl)(Cl)[N+](=O)[O-]
not listed: [7] | [8] | [9]
inactive: all other assays above

CC1CCCCC1NC(=O)Nc1ccccc1 (stereo not drawn)
active: [7] 35.6 µM | [4] 31.7 µM | [6] 11.2 µM
inactive: [1] | [2] | [3] | [5]

CC(CC(C#N)(c1ccccc1)c1ccccc1)N(C)C (stereo not drawn)
inactive: [1] | [2] | [3] | [4]
active: [5] 27.4 µM

CNC(=O)Oc1ccccc1C1OCCO1
active: [4] 25.1 µM
inactive: [1] | [2] | [3] | [5] | [6]

O=C1CN=C(c2ccccc2)c2cc([N+](=O)[O-])ccc2N1
not listed: [7] | [8] | [9]
inactive: all other assays above

CS(=O)(=O)c1cc(C(F)(F)F)ccc1C(=O)c1cnoc1C1CC1
active: [9] 56.4 µM | [7] 1.59 µM | [4] 35.6 µM
not listed: [1]
inactive: all other assays above

CCN(CC)c1nc(C)cc(OP(=S)(OC)OC)n1
active: [7] 22.4 µM | [4] 1.78 µM | [6] 2.24 µM
inactive: [1] | [3]

O=C(N[C@H]1CN2CCC1CC2)c1cc2ccoc2cn1
active: [8] 28.3 µM
not listed: [2] | [7]
inactive: all other assays above

Nc1c(Br)cc([N+](=O)[O-])cc1[N+](=O)[O-]
active: [9] 50.8 µM | [4] 1.8 µM
not listed: [2] | [8]
inactive: all other assays above

c1cc[c]([Hg][c]2ccccc2)cc1
active: [8] 1 µM | [9] 22.4 µM | [7] 31.7 µM | [4] 10 µM
inactive: [2] | [3] | [5] | [6]

N#CC(CCc1ccc(Cl)cc1)(Cn1cncn1)c1ccccc1 (stereo not drawn)
inactive: [1] | [2] | [3]
active: [4] 31.7 µM | [6] 0.0633 µM

CC(C)NCC(O)c1ccc(N)c(C#N)c1 (stereo not drawn)
inactive: [1] | [2] | [3] | [5]

O=C1OC(=O)C2C1C1(Cl)C(Cl)=C(Cl)C2(Cl)C1(Cl)Cl (stereo not drawn)
not listed: [1]
inactive: all other assays above

CCCCc1c(C)nc(NCC)[nH]c1=O
active: [4] 17.8 µM
not listed: [8] | [9]
inactive: all other assays above

CC(CCc1ccccc1)NC(C)C(O)c1ccc(O)cc1 (stereo not drawn)
active: [8] 0.436 µM | [9] 9.77 µM | [4] 15.5 µM | [5] 4.77 µM
inactive: [2] | [3] | [7] | [6]

Clc1ccccc1N1CCNCC1
active: [8] 9.77 µM
inactive: [1] | [3] | [9] | [7] | [6]

ClCC(Cl)(Cl)Cl
not listed: [1]
inactive: all other assays above

ClCC(Cl)Cl
not listed: [2] | [4] | [8]
inactive: all other assays above

O=NN1CCCCC1
inactive: [2] | [3] | [8] | [4] | [5]
active: [9] 35.4 µM

COc1ccc2c(c1OC)CN1CCc3cc4c(cc3C1C2)OCO4 (stereo not drawn)
active: [2] 1.38 µM | [8] 0.246 µM | [9] 0.977 µM | [7] 30.9 µM | [4] 15.5 µM

CC1CN1P(=O)(N1CC1C)N1CC1C (stereo not drawn)
not listed: [1] | [7] | [8]
inactive: all other assays above

N#CC(O)c1ccccc1 (stereo not drawn)
inactive: [2] | [3] | [9] | [6]
active: [8] 35.5 µM

O=C(CCCN1CCC(n2c(=O)[nH]c3ccccc32)CC1)c1ccc(F)cc1
active: [8] 8.71 µM
inactive: [2] | [3] | [9] | [4] | [6]

CN/C(=N\[N+](=O)[O-])NCC1CCOC1 (stereo not drawn)
inactive: [5]

CCOP(=S)(OCC)Oc1ncn(-c2ccccc2)n1
inactive: [8] | [5]
active: [2] 35.6 µM | [3] 3.17 µM | [7] 0.502 µM | [4] 1.78 µM | [6] 2.52 µM

CCOC(=O)C1(c2ccccc2)CCN(CCc2ccc(N)cc2)CC1
inactive: [2] | [3] | [4]
active: [8] 3.47 µM | [5] 19 µM

CC(=O)CCc1ccc2c(c1)OCO2
inactive: [2] | [3] | [5]
active: [9] 35.6 µM | [7] 31.7 µM | [4] 0.633 µM | [6] 22.4 µM

CNC(=O)Oc1cccc(C(C)C)c1
inactive: [5]

CCCCCCBr
inactive: [5]

CCOP(=S)(OCC)SCSP(=S)(OCC)OCC
active: [2] 35.6 µM | [3] 17.8 µM | [8] 35.6 µM | [9] 0.399 µM | [4] 15.9 µM | [6] 1.26 µM

C[C@H]1CCC[C@H](O)CCCCCc2cc(O)cc(O)c2C(=O)O1
inactive: [2] | [3]
active: [9] 22.6 µM | [4] 35.8 µM | [6] 0.715 µM

O=[N+]([O-])c1cccc2cccnc12
inactive: [2] | [3] | [8] | [7] | [6]
active: [4] 36.5 µM

CCCCC(=O)Cl
inactive: [2] | [3] | [7] | [5] | [6]

CC(C)CC#N
inactive: [2] | [3] | [4] | [6]
active: [9] 32.5 µM

CCN(CC)C(=O)[C@@H]1C=C2c3cccc4[nH]cc(c34)C[C@H]2N(C)C1
inactive: [3] | [5]
active: [2] 58.7 µM | [8] 0.466 µM | [6] 82.8 µM

CCCSP(=O)(OCC)Oc1ccc(Br)cc1Cl (stereo not drawn)
active: [2] 0.866 µM | [3] 2.74 µM | [8] 15.4 µM | [9] 3.45 µM | [7] 10.9 µM | [4] 4.34 µM
inactive: [6]

COc1ccc(C(=O)N2CCCC2=O)cc1
inactive: [5]

CC1COC2(c3ccccc3Cl)c3cc(Cl)ccc3NC(=O)CN12 (stereo not drawn)
active: [8] 15.5 µM | [9] 4.36 µM
inactive: [2] | [3] | [4]

CCC1(c2ccccc2)C(=O)NC(=O)NC1=O
active: [8] 11.5 µM
not listed: [1] | [4]
inactive: all other assays above

CN(C)CCc1ccc(O)cc1
not listed: [1] | [7]
inactive: all other assays above

Cc1cc(C)c(C(=O)P(=O)(C(=O)c2c(C)cc(C)cc2C)c2ccccc2)c(C)c1
active: [7] 35.6 µM | [4] 71 µM | [6] 25.2 µM
inactive: [2] | [3] | [5]

CCOP(=S)(OCC)Oc1nc(Cl)n(C(C)C)n1
inactive: [5]
active: [4] 2.24 µM | [6] 1.59 µM

Cc1ncc2n1-c1ccc(Cl)cc1C(c1ccccc1F)=NC2
active: [9] 15.5 µM | [7] 17.4 µM
inactive: [2] | [3] | [5]

N#CC(Cl)(Cl)Cl
active: [8] 69.2 µM
inactive: [2] | [3] | [4] | [5] | [6]

[As]#[In]
not listed: [1] | [7]
inactive: all other assays above

CCCSC(=O)N(CCC)CCC
not listed: [1] | [5] | [8]
inactive: all other assays above

CCOP(=S)(OCC)Oc1cc(-c2ccccc2)on1
active: [2] 44.8 µM | [3] 3.17 µM | [8] 35.6 µM | [9] 1.59 µM | [4] 3.17 µM | [6] 1.26 µM
inactive: [5]

CNC(=O)N(C)c1nc2ccccc2s1
active: [9] 39.9 µM | [7] 39.9 µM | [4] 2.52 µM
inactive: [2] | [3] | [5]

COc1cc2c(cc1OC)[C@@]13CCN4CC5=CCO[C@H]6CC(=O)N2[C@H]1[C@H]6[C@H]5C[C@H]43
inactive: [2] | [3] | [7] | [4]

CCCCOC(=O)c1ccccc1C(=O)O
not listed: [1] | [7] | [9]
inactive: all other assays above

CC(C)CC(N(C)C)C1(c2ccc(Cl)cc2)CCC1 (stereo not drawn)
inactive: [7] | [4]
active: [8] 4.36 µM | [9] 9.77 µM

CCOP(=O)(N=C1SCCS1)OCC
not listed: [1] | [2]
inactive: all other assays above

C[C@]12CC[C@H]3[C@@H](CC=C4C[C@@H](O)CC[C@@]43C)[C@@H]1CC[C@@H]2O
inactive: [5]

O=C(Cc1ccccc1)OCc1ccccc1
active: [4] 18 µM
inactive: [2] | [3] | [5] | [6]

CCOC(=O)N(C)C(=O)CSP(=S)(OCC)OCC
active: [8] 28.3 µM | [7] 0.71 µM | [4] 3.17 µM | [6] 2.24 µM
inactive: [2] | [3] | [5]

COP(N)(=S)Oc1ccccc1C(=O)OC(C)C (stereo not drawn)
inactive: [2] | [5]
active: [3] 2.83 µM | [8] 31.7 µM | [7] 6.33 µM | [4] 2 µM | [6] 2 µM
